This is an account of results in PubChem BioAssay (EPA / NIEHS).

Read-out in test [1]: Macrophage colony-stimulating factor (MCSF), CSF1 (gene 1435)
The test can be described thus: BSK_LPS_MCSF: BioMAP Diversity Plus: LPS Assay for Macrophage colony-stimulating factor (MCSF) Biomarker Activity (AID 2283083). To be noted: primary human HUVEC with PBMC; actives raise or lower the signal. Put shortly: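 HUVEC + PBMC co-culture (human primary), 24 h post-dose; M-CSF by ELISA; gain/loss of signal fitted bidirectionally vs DMSO baseline.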

Read-out in test [2]: Tissue Factor, F3 (gene 2152)
The experiment in a line: BSK_LPS_TissueFactor: BioMAP Diversity Plus: LPS Assay for Tissue Factor Biomarker Activity (AID 2283084). Particulars: primary human HUVEC with PBMC; actives raise or lower the signal. Put shortly:
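HUVEC/PBMC co-culture, LPS-activated; CD142 ELISA read 24 h post-dose; bidirectional curve fit vs DMSO negative control.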

Read-out in test [3]: Tumor necrosis factor (Homo sapiens) (UniProt P01375)
The experiment in a line: BSK_LPS_TNFa: BioMAP Diversity Plus: LPS Assay for Tumour Necrosis Factor alpha (TNFa) Biomarker Activity (AID 2283085).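 As to AC50: TNFa protein level quantified by ELISA in the co-culture.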 Particulars: primary human HUVEC with PBMC; actives raise or lower the signal. Put shortly:
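TNFa was quantified by ELISA in LPS-activated co-cultures of human endothelial cells and PBMC, 24 h post-dosing. Both increases and decreases versus DMSO were fitted.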

Read-out in test [4]: Vascular cell adhesion molecule 1 (VCAM1), VCAM1 (gene 7412)
The experiment in a line: BSK_LPS_VCAM1: BioMAP Diversity Plus: LPS Assay for Vascular cell adhesion molecule 1 (VCAM1) Biomarker Activity (AID 2283086). To be noted: primary human HUVEC with PBMC; actives raise or lower the signal. In short, it runs like this:
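VCAM-1 quantified by ELISA in an LPS-activated co-culture of human endothelial cells and peripheral blood mononuclear cells, read 24 h post-treatment. Fitted in both directions versus DMSO; parallel SRB staining flags overt cytotoxicity.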

Read-out in the next test: CD38, CD38 (gene 952)
The experiment in a line: BSK_SAg_CD38: BioMAP Diversity Plus: SAg Assay for CD38 Biomarker Activity (AID 2283087). Particulars: primary human HUVEC with PBMC; actives raise or lower the signal. In short, it runs like this:
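CD38 quantified by ELISA (fluorescence) in a superantigen-activated endothelial cell–PBMC co-culture at 24 h post-dose. Activity fitted in both directions relative to DMSO; parallel SRB and Alamar Blue cytotoxicity read-outs.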

Read-out in the next test: CD40, CD40 (gene 958)
The test can be described thus: BSK_SAg_CD40: BioMAP Diversity Plus: SAg Assay for CD40 Biomarker Activity (AID 2283088). To be noted: primary human HUVEC with PBMC; actives raise or lower the signal. Put shortly:
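HUVEC/PBMC co-culture, 24 h post-dose; CD40 by ELISA, fluorescence intensity; bidirectional fit vs DMSO negative control.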

Read-out in another test: CD69, CD69 (gene 969)
The experiment in a line: BSK_SAg_CD69: BioMAP Diversity Plus: SAg Assay for CD69 Biomarker Activity (AID 2283089). To be noted: primary human HUVEC with PBMC; actives raise or lower the signal. Put shortly:
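Endothelial/PBMC co-culture; chemical added; 24 h incubation; CD69 ELISA with fluorescence detection; bidirectional fit vs DMSO.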

Read-out in test [5]: Monocyte Chemoattractant Protein-1 (MCP1), CCL2 (gene 6347)
The test can be described thus: BSK_SAg_MCP1: BioMAP Diversity Plus: SAg Assay for Monocyte Chemoattractant Protein-1 (MCP1) Biomarker Activity (AID 2283090). To be noted: primary human HUVEC with PBMC; actives raise or lower the signal. In short, it runs like this:
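Values derive from bidirectional fitting of ELISA-measured MCP1 against DMSO controls. Readings were taken 24 h after dosing human vascular endothelial cells co-cultured with peripheral blood mononuclear cells under superantigen stimulation.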

Read-out in test [6]: E-selectin (Homo sapiens) (UniProt P16581)
The test can be described thus: BSK_SAg_Eselectin: BioMAP Diversity Plus: SAg Assay for Eselectin Biomarker Activity (AID 2283091). Particulars: primary human HUVEC with PBMC; actives raise or lower the signal. Put shortly:
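E-selectin ELISA readout at 24 h post-dosing in human umbilical vein endothelial cell/PBMC co-culture; gain or loss of signal fitted relative to DMSO baseline.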

Read-out in test [7]: Monokine induced gamma interferon (MIG), CXCL9 (gene 4283)
The test can be described thus: BSK_SAg_MIG: BioMAP Diversity Plus: SAg Assay for Monokine induced gamma interferon (MIG) Biomarker Activity (AID 2283092). To be noted: primary human HUVEC with PBMC; actives raise or lower the signal. Put shortly:
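Measures CXCL9 protein by ELISA in a human vascular primary-cell co-culture (umbilical vein endothelium with PBMC) 24 h after chemical addition. Activity is scored up or down from the DMSO control.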

Test [8] is described as follows: BSK_SAg_PBMCCytotoxicity: PBMC Cytotoxicity Assessment in the BioMAP Diversity Plus: SAg Assay (AID 2283093).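 Also: fitted both ways against DMSO so a hit may be loss or gain of signal.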 Particulars: primary human HUVEC with PBMC. In short, it runs like this:
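PBMC viability by Alamar Blue reduction, fluorescence read at 546/580 nm after 6 h dye exposure. Cells were dosed 1 h before SEB plus TSST-1 activation (20 ng/mL final each), then held 90 h; endothelial/PBMC human co-culture.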

Read-out in test [9]: Interleukin-8 (IL8), CXCL8 (gene 3576)
The experiment in a line: BSK_SAg_IL8: BioMAP Diversity Plus: SAg Assay for Interleukin-8 (IL8) Biomarker Activity (AID 2283094). To be noted: primary human HUVEC with PBMC; actives raise or lower the signal. In short, it runs like this:
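ELISA readout of IL-8 from a superantigen-activated endothelial/PBMC primary human co-culture, taken 24 h post-dosing and fitted in both directions against DMSO; parallel SRB total-protein staining flags overt cytotoxicity.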

Test [10] is described as follows: BSK_SAg_Proliferation: Cell Proliferation Assessment in the BioMAP Diversity Plus: SAg Assay (AID 2283095).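 Also: relative cell number as total protein by SRB absorbance in sub-confluent culture.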 Particulars: primary human HUVEC with PBMC. In short, it runs like this: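 Relative cell number in the endothelial cell/PBMC co-culture was quantified at 96 h by SRB staining (0.1% SRB, 10% TCA fixation, read at 560 nm). Curves were fitted in both directions relative to DMSO baseline.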

The nature of test [11]: BSK_SAg_SRB: Viability Assessment in the BioMAP Diversity Plus: SAg Assay (AID 2283096).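 Also: cells read one day after compound addition; hits may be either gain or loss of signal compared with DMSO.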 To be noted: primary human HUVEC with PBMC. In short, it runs like this:
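Compounds were added to a human vascular co-culture of umbilical vein endothelium and PBMC. After 24 h, parallel cultures were fixed with 10% TCA, stained with 0.1% sulforhodamine B and read at 560 nm. Gain or loss of signal was fitted relative to DMSO.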

Test [12] addresses human CYP2D6, CYP2D6 (gene 1565) (UniProt P10635). The experiment in a line: NVS_ADME_hCYP2D6: NovaScreen (NVS) CYP450-related Enzyme Activity (ADME) Assay for human CYP2D6 (AID 2283107; active = hit-call score of the fitted dose curve at least 0.9, where 1 is the maximum). Put shortly: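 Fluorescence intensity read 1 h post-dosing; insect-cell-expressed recombinant protein with fluorogenic substrate, no cells. Activity is scored as signal loss relative to acetonitrile baseline, first at a single 10 uM concentration in duplicate, then as concentration series for confirmed actives.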

Test [13] addresses human CYP2B6, CYP2B6 (gene 1555) (UniProt P20813). The test can be described thus: NVS_ADME_hCYP2B6: NovaScreen (NVS) CYP450-related Enzyme Activity (ADME) Assay for human CYP2B6 (AID 2283101; active = hit-call score of the fitted dose curve at least 0.9, where 1 is the maximum). In short, it runs like this:
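Recombinant protein, specific fluorescent substrate, read at 1 h post-dosing. Primary: single 10 uM, duplicate; follow-up: concentration series. Activity = signal loss vs acetonitrile baseline, with positive and negative controls on every plate.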

The target in test [14] is human CYP1A2, CYP1A2 (gene 1544) (UniProt P05177). The experiment in a line: NVS_ADME_hCYP1A2: NovaScreen (NVS) CYP450-related Enzyme Activity (ADME) Assay for human CYP1A2 (AID 2283102; active = hit-call score of the fitted dose curve at least 0.9, where 1 is the maximum). In short, it runs like this: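 Fluorescence-intensity enzyme activity read-out, taken 0.5 h post-dosing, using insect-cell-derived recombinant CYP1A2 and specific fluorescent substrate. Acetonitrile served as negative control/baseline. Single-concentration duplicate screen at 10 uM, then concentration-response follow-up.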

Records with an inconclusive call do not appear. Activity calls are given as the source filed them. The calls were made as follows, unless noted: active = hit-call score of the fitted dose curve at least 0.9, where 1 is the maximum; inactive = score below 0.9.

Sequence of E-selectin (Homo sapiens) (P16581 whole entry, looked up): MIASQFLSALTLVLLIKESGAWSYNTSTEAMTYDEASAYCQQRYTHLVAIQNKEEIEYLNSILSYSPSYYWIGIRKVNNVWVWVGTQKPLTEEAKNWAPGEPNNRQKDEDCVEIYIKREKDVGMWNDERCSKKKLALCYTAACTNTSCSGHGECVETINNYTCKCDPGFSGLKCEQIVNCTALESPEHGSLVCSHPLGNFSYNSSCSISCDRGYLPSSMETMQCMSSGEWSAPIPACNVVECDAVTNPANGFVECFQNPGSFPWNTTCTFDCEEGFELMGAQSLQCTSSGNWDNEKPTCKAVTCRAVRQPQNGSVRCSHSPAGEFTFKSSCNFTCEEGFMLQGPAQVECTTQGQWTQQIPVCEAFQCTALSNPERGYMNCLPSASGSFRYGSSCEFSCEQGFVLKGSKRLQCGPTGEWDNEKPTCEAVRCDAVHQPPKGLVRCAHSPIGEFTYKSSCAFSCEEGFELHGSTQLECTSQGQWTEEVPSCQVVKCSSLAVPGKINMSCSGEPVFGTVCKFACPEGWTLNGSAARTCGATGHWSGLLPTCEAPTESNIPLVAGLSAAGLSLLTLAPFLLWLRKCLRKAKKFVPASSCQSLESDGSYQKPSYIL
Sequence of Tumor necrosis factor (Homo sapiens) (P01375 whole entry, looked up): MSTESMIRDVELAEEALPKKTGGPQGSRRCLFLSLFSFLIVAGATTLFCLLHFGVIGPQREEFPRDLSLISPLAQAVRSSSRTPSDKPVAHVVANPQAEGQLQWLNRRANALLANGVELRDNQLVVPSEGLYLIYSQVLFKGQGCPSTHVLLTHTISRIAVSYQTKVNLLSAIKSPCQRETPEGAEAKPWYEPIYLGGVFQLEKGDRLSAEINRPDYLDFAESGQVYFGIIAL
Sequence of human CYP2D6, CYP2D6 (gene 1565) (P10635 whole entry, looked up): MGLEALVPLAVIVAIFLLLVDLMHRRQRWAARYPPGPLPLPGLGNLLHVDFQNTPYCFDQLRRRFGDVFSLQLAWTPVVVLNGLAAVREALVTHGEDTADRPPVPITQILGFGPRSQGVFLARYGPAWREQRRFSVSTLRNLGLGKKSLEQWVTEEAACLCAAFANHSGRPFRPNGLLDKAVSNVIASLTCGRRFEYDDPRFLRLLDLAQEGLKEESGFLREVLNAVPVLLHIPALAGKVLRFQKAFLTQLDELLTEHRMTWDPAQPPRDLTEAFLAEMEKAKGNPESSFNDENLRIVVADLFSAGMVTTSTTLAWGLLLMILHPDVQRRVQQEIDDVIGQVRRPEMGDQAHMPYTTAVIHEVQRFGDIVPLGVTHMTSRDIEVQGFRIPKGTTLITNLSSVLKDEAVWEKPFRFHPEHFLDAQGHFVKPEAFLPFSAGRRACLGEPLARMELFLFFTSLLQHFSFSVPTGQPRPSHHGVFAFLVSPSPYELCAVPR
Sequence of human CYP1A2, CYP1A2 (gene 1544) (P05177 whole entry, looked up): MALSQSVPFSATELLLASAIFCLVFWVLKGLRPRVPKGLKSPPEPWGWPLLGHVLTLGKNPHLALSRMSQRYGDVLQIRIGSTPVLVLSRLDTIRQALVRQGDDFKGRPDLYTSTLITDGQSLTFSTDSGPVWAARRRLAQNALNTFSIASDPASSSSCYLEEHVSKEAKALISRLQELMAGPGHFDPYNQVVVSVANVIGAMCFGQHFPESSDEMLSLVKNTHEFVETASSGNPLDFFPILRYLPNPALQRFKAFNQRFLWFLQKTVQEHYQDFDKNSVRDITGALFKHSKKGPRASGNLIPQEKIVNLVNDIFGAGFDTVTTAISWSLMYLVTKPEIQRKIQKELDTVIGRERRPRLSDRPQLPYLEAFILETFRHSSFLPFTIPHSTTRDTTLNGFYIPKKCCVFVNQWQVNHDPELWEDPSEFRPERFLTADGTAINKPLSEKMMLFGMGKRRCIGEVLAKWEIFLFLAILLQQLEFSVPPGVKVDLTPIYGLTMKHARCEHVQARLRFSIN
Sequence of human CYP2B6, CYP2B6 (gene 1555) (P20813 whole entry, looked up): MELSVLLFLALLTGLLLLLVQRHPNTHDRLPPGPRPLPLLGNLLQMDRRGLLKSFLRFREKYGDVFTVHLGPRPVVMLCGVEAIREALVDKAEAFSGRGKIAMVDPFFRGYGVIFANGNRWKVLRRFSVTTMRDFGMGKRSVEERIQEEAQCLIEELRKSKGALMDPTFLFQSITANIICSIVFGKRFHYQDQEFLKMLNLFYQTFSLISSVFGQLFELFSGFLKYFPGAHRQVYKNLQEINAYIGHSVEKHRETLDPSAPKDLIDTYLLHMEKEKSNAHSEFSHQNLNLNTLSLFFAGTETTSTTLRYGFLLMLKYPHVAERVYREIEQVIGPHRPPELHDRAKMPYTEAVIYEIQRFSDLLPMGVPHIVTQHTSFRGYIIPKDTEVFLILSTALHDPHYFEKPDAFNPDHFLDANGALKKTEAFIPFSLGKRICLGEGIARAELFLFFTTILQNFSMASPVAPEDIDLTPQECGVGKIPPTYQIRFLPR

On to `O=C(Cl)C(F)(F)C(F)(F)C(F)(F)C(=O)Cl`, for which the outcome in [1] is “inactive”; in test [2] it was “inactive”; in test [3], “inactive”; in test [4], “inactive”; with CD38, CD38 (gene 952) it was “inactive”; with CD40, CD40 (gene 958), “inactive”. The outcome is “inactive” in the test with CD69, CD69 (gene 969); “inactive” in test [5]; “inactive” in test [6]; “inactive” in test [7]; “inactive” in [8]; “inactive” in test [9]. Also, the result in test [10] and in test [11] was inactive.

Turning to `CCn1nc(C)c2c1C(=O)NCC(c1ccc(O)cc1)=N2`, the outcome in [1] was “inactive”; in [2] it was “inactive”; in test [4], “inactive”; with CD69, CD69 (gene 969), “inactive”; in test [7] it was “inactive”; in [8], “inactive”. The outcome in [9] and in test [11] was inactive. Besides, the AC50 – broadly, the concentration giving half of the maximal activity seen – is 0.78 µM (active) in test [3]; 8.91 µM (active) in the test with CD38, CD38 (gene 952); 20 µM (active) with CD40, CD40 (gene 958); 4.49 µM (active) in [5]; 0.435 µM (active) in [6]; 20 µM (active) in test [10]. Besides, the AC50 in [12] was 6.23 µM (active).

As to `CCCc1ccccc1`, the outcome in [1] is “inactive”; in [2] it was “inactive”; in test [3], “inactive”; in test [4], “inactive”; with CD38, CD38 (gene 952) it was “inactive”; with CD40, CD40 (gene 958), “inactive”. Besides, the outcome with CD69, CD69 (gene 969) was “inactive”; in test [5], “inactive”; in test [6], “inactive”; in test [7], “inactive”; in test [8], “inactive”; in test [9], “inactive”. For the same compound, the outcome in test [11] was inactive.

On to `c1ccc2cc3ccccc3cc2c1`, for which the outcome was “inactive” in test [1]; “inactive” in [2]; “inactive” in test [3]; “inactive” in [4]; “inactive” in the test with CD38, CD38 (gene 952); “inactive” with CD40, CD40 (gene 958). Moreover, the outcome with CD69, CD69 (gene 969) was “inactive”; in test [5], “inactive”; in test [6], “inactive”; in test [7], “inactive”; in test [8] it was “inactive”; in test [9], “inactive”. Moreover, in test [11], the result was inactive.

With `FC(F)(F)C(F)(F)C(F)(F)C(F)(F)C(F)(F)C(F)(F)I`, the outcome is “inactive” in test [1]; “inactive” in test [2]; “inactive” in test [3]; “inactive” in test [4]; “inactive” with CD38, CD38 (gene 952); “inactive” with CD40, CD40 (gene 958). Further, the outcome with CD69, CD69 (gene 969) is “inactive”; in test [5], “inactive”; in [6], “inactive”; in test [7], “inactive”; in test [8] it was “inactive”; in test [9] it was “inactive”. In test [11], the outcome was inactive.

With `CC(=O)c1ccccc1`, the outcome in test [1] is “inactive”; in [2] it was “inactive”; in test [3], “inactive”; in [4], “inactive”; with CD38, CD38 (gene 952) it was “inactive”; with CD40, CD40 (gene 958), “inactive”. For the same compound, the outcome with CD69, CD69 (gene 969) is “inactive”; in test [5], “inactive”; in test [6] it was “inactive”; in [7] it was “inactive”; in test [8], “inactive”; in test [9] it was “inactive”. Moreover, in test [11], the outcome was inactive.

For `CCCOc1ccc(S(=O)(=O)N2CCN(CC)CC2)cc1-c1nc2c(CC)n(Cc3ccccn3)nc2c(=O)[nH]1`, the outcome in test [1] was “inactive”; in [2], “inactive”; in test [4], “inactive”; in the test with CD38, CD38 (gene 952), “inactive”; with CD40, CD40 (gene 958) it was “inactive”; with CD69, CD69 (gene 969), “inactive”. Moreover, the result in [5], in test [6], in test [7], in test [8], in test [9] and in test [11] was inactive. In addition, the AC50 in [3] was 3.63 µM (active).

As for `CCCCCCCCCC`, the outcome in test [1] is “inactive”; in test [2], “inactive”; in test [3] it was “inactive”; in test [4], “inactive”; with CD38, CD38 (gene 952), “inactive”; with CD40, CD40 (gene 958), “inactive”. In addition, the outcome with CD69, CD69 (gene 969) is “inactive”; in [5], “inactive”; in test [6], “inactive”; in [7] it was “inactive”; in test [8] it was “inactive”; in test [9], “inactive”. Besides, the result in [11], in test [14] and in test [12] was inactive. The AC50 in test [13] is 10 µM (active).

With `Cc1ncc([C@@H](CCCCCCc2ccc3c(n2)NCCC3)CC(=O)O)cn1`, the outcome in [1] was “inactive”; in test [2], “inactive”; in test [3] it was “inactive”; in test [4], “inactive”; with CD38, CD38 (gene 952), “inactive”; in the test with CD40, CD40 (gene 958) it was “inactive”. For the same compound, the outcome in the test with CD69, CD69 (gene 969) was “inactive”; in test [5] it was “inactive”; in [6], “inactive”; in [7], “inactive”; in test [8] it was “inactive”; in test [9], “inactive”. Also, the outcome in test [11] was inactive.
